# Assay results reported in PubChem BioAssay AID1347417 (National Center for Advancing Translational Sciences (NCATS), 2020).
# About 5,300 (4.4%) of roughly 120,000 compounds were called active. Another 22% or so got no clear call; they are omitted. Shown is part of a subset that was picked to be rich in actives. Unmarked numbers belong to inactive results. Calls follow the shape of the dose curve; as a rule, active = well fitted inhibition curve with a large enough effect; inconclusive = small, poorly fitted or top-dose-only effect; inactive = no such curve, though single readings can be large or run the other way.
# Assay: qHTS Primary assay for Inhibitors of Plasmodium falciparum Dd2 growth in vitro; also: nearly all actives have a fitted effect of over 65% in size;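 as to activity, negative = inhibition: plate controls were DMSO vehicle for no effect and reference drug for full effect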
# Details: P. falciparum Dd2 growth, SYBR Green, 72 h; series mostly up to 28.9 µM; activity, negative = inhibition: at the top concentration
# Excerpt: Malaria, a parasitic disease spread to humans through the bite of a Plasmodium infected Anopheles mosquito, continues to be a global health burden affecting millions of people, with an estimated 228 million cases and 405,000 deaths in 2018. Concerns about safety and limitations of current antimalarial treatments strongly emphasize the need to develop new therapeutic options. The scarce number of chemotypes and validated drug targets with efficacy against the liver stage, have hindered development of new antimalarials. To address this, a chemoprophylactic drug discovery effort was conducted through a combined phenotypic high-throughput asexual blood stage and liver stage screen, providing a robust foundation to identify liver-stage active lead chemotypes. Compounds were initially screened against Plasmodium falciparum Dd2 strain parasites using a in vitro SYBRGreen-1 based 72 hr proliferation assay to identify novel chemotypes to advance to liver stage assays. NIH/NCATS Early Translation Branch Assay Submitter (PI): Anton Simeonov Ph.D.
# Malaria-vivax Assay Protocol: PROTOCOL TABLE (as described by Inglese et al., 2007) SEQUENCE No. (e.g., 1, 2, 3, etc.); […] (e.g., Cells, Incubation, Reagent, etc.); VALUE; DESCRIPTION SEQUENCE, Parameter, Description 1; Reagent; 3 uL complete malaria growth medium, 1536 TC treated Black clear bottom plate 2; Controls; 23 nL positive control artesunate (300 nM final) to column 1; Neutral control DMSO to columns 2-4 3; Compound; 23 nL of compounds in dose response concentration (29 uM to 0.5 nM final) 4; Reagent; 5 uL malaria infected red blood cells (2.5% hematocrit final, 0.3% parasitemia 5; Time; 72 hours at 37C (5% O2, 5% CO2, 90% N2; 95% Rh) 6; Reagent; 2 uL lysis buffer/SYBRGreen-1, 25 sec shake immediately following dispense 7; Time; ~16 hours at 37C (5% O2, 5% CO2, 90% N2; 95% Rh) 8; Detector; EnVision (PerkinElmer) bottom read at 485/14nm excitation and 535/25 nm emission NOTES (numbers refer to sequence above): 1; Complete Malaria Growth Media: 1X RPMI-1640 w/L-glutamine, 5.5g/L Albumax II, 367 uM Hypoxanthine, 25 mM HEPES, 0.25% Sodium Bicarbonate, 35 uM Gentamicin sulfate 2; Controls were added using the Kalypsis Pintool (Wako USA) equipped with 1536 pinhead 3; Compounds were added in a 7-point, titration with a high final concentration of 29 uM by Pintool from seven inter-plate titrations of library plates and two DMSO control plates at the beginning and end (see Yasgar et al., 2008). 4; Red blood cells infected with Plasmodium falciparum Dd2 parasites were used. 6; Lysis buffer: 20 mM Tris-HCl, 10 mM EDTA, 0.16% Saponin, 1.6% Triton-X, 10X SYBR Green. REFERENCE: Inglese J, Shamu CE, Guy RK. 2007. Reporting data from high-throughput screening of small-molecule libraries. Nat Chem Biol. doi:10.1038/nchembio0807-438 Yasgar A, Shinn P, Jadhav A, Auld D, Michael S, Zheng W, Austin CP, Inglese J, Simeonov A. 2008. Compound Management for Quantitative High-Throughput Screening. J Lab Autom 13:79-89. doi:10.1016/j.jala.2007.12.004
# Potency is read from the fitted curve at half-maximal effect.
Structure (SMILES),"activity, negative = inhibition",outcome,Potency
CCN(CCCNC(=O)c1cc2cc3cc(OC)ccc3nc2s1)c1ccccc1,–,inactive,–
COc1ccccc1-c1ccc(C(=O)O)cc1,–,inactive [at 44.1 µM],–
COCCOc1ccnc(-c2noc([C@@H]3CCCN3Cc3ccc(Cl)cc3)n2)c1,–,–,3.98 µM (active)
Cc1ccc(NC(=O)c2cc3n(n2)CC(c2ccc4c(c2)OCO4)OC3)cc1C (stereo not given),-22.5%,–,–
C#CCOc1ccc(C2CC(=O)Nc3c2c(C)nn3-c2nc(C)cc(C)n2)cc1 (stereo not given),-28.9%,–,–
CCN1c2cc(C(=O)NCc3ccc(OC)cc3OC)ccc2C(=O)N2CCCCCC21 (stereo not given),–,–,4.47 µM (active)
CCOC(=O)c1ccc(NC(=O)CCS(=O)(=O)c2ccc(C)cc2)cc1,3.65%,–,–
OC1CC([C@@H](Cc2ccccn2)NC2CCC3(CCNCC3)CC2)C1 (stereo not given in full),–,inactive,–
CCOC(=O)c1[nH]ncc1C1CC(=O)Nc2c1cnn2Cc1cccnc1 (stereo not given),-9.38%,–,–
CC(C)CN1CCOC[C@H](Oc2ccc(S(C)(=O)=O)cc2)C1,-22.7% [at 44.1 µM],–,–
O=C([C@@H]1CCCN1C1CCNCC1)N1CCN(Cc2cccnc2)CC1,-4.31%,–,–
Cc1nc(SCC(=O)N2CCN(c3ccccc3)CC2)[nH]c(=O)c1C,2.9%,–,–
CC1(C)[C@H](Cc2cc(CC3CCCCC3)on2)C[C@@H]1NC(=O)C1CCC1,–,–,11.2 µM (active)
CCCN1CCc2nc(N3CCN(C)CC3)ncc2C1,36.4% [at 5.79 µM],–,–
CCOc1ccc(CNC(=O)c2cccc(Nc3nc4ccccc4n4nnnc34)c2)cc1OC,–,–,11.2 µM (active)
C[C@@H]1CN(C(=O)c2ccsc2)C[C@H]1c1nc(-c2ccncc2)no1,11.8%,–,–
COc1ccc(O[C@H]2COCCN(Cc3nccn3C)C2)cc1,–,inactive [at 44.1 µM],–
NCC(=O)N1CCCC2(Cc3ccccc3CN2C(=O)c2cccc(Cl)c2)C1 (stereo not given),–,–,11.2 µM (active)
CSc1nc(-c2ccc(F)cc2)nc2c1Cc1c(CO)cnc(C)c1O2,7.08%,–,–
CCc1cc(=O)n(CC(=O)Nc2ccccc2F)c(-c2cccc(F)c2)n1,–,inactive,–
Cc1noc2c(NC3CCCCC3)cc(-c3ccsc3)nc12,–,inactive [at 44.1 µM],–
COCc1cc(CC2(NCC(C)(C)C)COC2)no1,-17.5% [at 44.1 µM],–,–
Cc1c(C(=O)N(C)C)sc2c1c(=O)n(-c1ccc(F)cc1)c(=O)n2CC(=O)N(C)c1ccccc1,62.2%,–,–
Cc1ccc(Cl)cc1N1CCN(C(=O)c2cccn3c(=O)c4cc(Cl)ccc4nc23)CC1,8.94%,–,–
COCC(=O)Nc1nc2c(s1)C[C@@H]1[C@](C)(CO)[C@H](O)CC[C@@]1(C)[C@@H]2CC(=O)NCCN1CCOCC1,-13.9%,–,–
